From the supplement of paper PMC8728848
The entries come from a sample that favours the strongest signals as a whole.

Assays:
Test in all cases: glycan array binding signal (z-score within array); higher = stronger binding
Settings in all cases: glycan notation: IUPAC condensed, linker removed
[1] = target: Fuc(a1-2)Gal(b1-4)[Fuc(a1-3)]GlcNAc(b1-3)Gal(b1-4)[Fuc(a1-3)]GlcNAc
Summary of the method: (§1)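 Columns mapping to the same glycan were averaged after glycan names were converted to IUPAC-condensed notation. The data come from 3228 arrays in the Consortium for Functional Glycomics database, limited to those with an available protein sequence. Binding is reported as a within-array Z-score averaged across arrays of one protein sequence and across linkers.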

[2] = target: Fuc(a1-2)[Gal(a1-3)]Gal
Summary of the method: as §1

[3] = target: Fuc(a1-2)[GalNAc(a1-3)]Gal(b1-4)Glc
Summary of the method: as §1

[4] = target: Fuc(a1-3)[Gal(b1-4)]GlcNAc
Summary of the method: as §1

[5] = target: Fuc(b1-3)GlcNAc
Summary of the method: as §1

[6] = target: Gal(a1-3)Gal
Summary of the method: as §1

[7] = target: Gal(b1-3)[Neu5Ac(a2-6)]GalNAc
Summary of the method: as §1

[8] = target: Gal(b1-3)[Neu5Ac(a2-6)]GlcNAc(b1-6)Gal(b1-4)Glc
Summary of the method: as §1

[9] = target: Gal(b1-4)GlcNAc(b1-3)Gal(b1-4)GlcNAc
Summary of the method: as §1

[10] = target: Gal3S6S(b1-4)GlcNAc6S
Summary of the method: as §1

[11] = target: GalNAc(b1-3)Gal(a1-4)Gal(b1-4)GlcNAc
Summary of the method: as §1

[12] = target: GalNAc(b1-4)GlcNAc
Summary of the method: as §1

[13] = target: Glc(b1-6)Glc
Summary of the method: as §1

[14] = target: GlcA(b1-3)Gal
Summary of the method: as §1

[15] = target: GlcA(b1-6)Gal
Summary of the method: as §1

[16] = target: GlcNAc(b1-3)Gal
Summary of the method: as §1

[17] = target: GlcNAc(b1-3)Gal(b1-4)GlcNAc(b1-3)Gal(b1-4)GlcNAc
Summary of the method: as §1

[18] = target: Kdn(a2-3)Gal(b1-4)GlcNAc
Summary of the method: as §1

[19] = target: Man(b1-4)GlcNAc
Summary of the method: as §1

[20] = target: Neu5Ac(a2-3)Gal(b1-3)[Fuc(a1-4)]GlcNAc
Summary of the method: as §1

[21] = target: Neu5Ac(a2-3)Gal(b1-4)GlcNAc(b1-3)Gal(b1-4)GlcNAc(b1-3)Gal(b1-4)GlcNAc
Summary of the method: as §1

[22] = target: Neu5Ac(a2-3)[GalNAc(b1-4)]Gal(b1-4)GlcNAc
Summary of the method: as §1

[23] = target: Neu5Ac(a2-8)Neu5Ac
Summary of the method: as §1

[24] = target: Neu5Gc(a2-3)Gal(b1-3)[Fuc(a1-4)]GlcNAc
Summary of the method: as §1

[25] = target: Neu5Gc(a2-3)Gal(b1-4)GlcNAc
Summary of the method: as §1

[26] = target: Neu5Gc(a2-6)Gal(b1-4)GlcNAc
Summary of the method: as §1

B1: AICL (Homo sapiens), Q92478 (protein)
chain: MMTKHKKCFIIVGVLITTNIITLIVKLTRDSQSLCPYDWIGFQNKCYYFSKEEGDWNSSKYNCSTQHADLTIIDNIEEMNFLRRYKCSSDHWIGLKMAKNRTGQWVDGATFTKSFGMRGSEGCAYLSDDGAATARCYTERKWICRKRIH
glycan array binding signal (z-score) [1]: -0.049 | glycan array binding signal (z-score) [2]: -0.508 | glycan array binding signal (z-score) [3]: -0.265 | glycan array binding signal (z-score) [4]: -0.169 | glycan array binding signal (z-score) [5]: -0.469 | glycan array binding signal (z-score) [6]: -0.224 | glycan array binding signal (z-score) [7]: -0.085 | glycan array binding signal (z-score) [8]: -0.359 | glycan array binding signal (z-score) [9]: -0.439 | glycan array binding signal (z-score) [10]: 5.26 | glycan array binding signal (z-score) [11]: -0.363 | glycan array binding signal (z-score) [12]: -0.322 | glycan array binding signal (z-score) [13]: -0.395 | glycan array binding signal (z-score) [14]: 5.65 | glycan array binding signal (z-score) [15]: 4.6 | glycan array binding signal (z-score) [16]: -0.329 | glycan array binding signal (z-score) [17]: -0.374 | glycan array binding signal (z-score) [18]: 2.06 | glycan array binding signal (z-score) [19]: -0.401 | glycan array binding signal (z-score) [20]: -0.312 | glycan array binding signal (z-score) [21]: -0.415 | glycan array binding signal (z-score) [22]: -0.3 | glycan array binding signal (z-score) [23]: 0.384 | glycan array binding signal (z-score) [24]: -0.323 | glycan array binding signal (z-score) [25]: 0.329 | glycan array binding signal (z-score) [26]: -0.267
